# Data: article PMC4336329 (PLoS ONE, 2015)
# Hit rate of the full screen: of about 310,000 compounds, about 2,200 (0.71%) showed an effect of 50% or more. The effect is printed as a negative number. Only a selection was taken, and strong results are over-represented in it overall.
# Target: human ether-à-go-go-related gene (hERG) potassium channel (human, UniProt Q12809)
# Assay: primary screen, population patch clamp on CHO cells stably expressing hERG; higher = less effect of the substance
# Method: Briefly, Chinese hamster ovary (CHO) cells stably expressing the hERG channel were dislodged from tissue culture flasks and dispensed into PPC plates. […] During the recording, background leak currents were estimated by a 100 ms step to -80 mV from an initial holding potential of -70 mV and subtracted from the subsequent current measurement. The campaign was conducted in two phases using slight differences in recording protocol. In the first phase, the initial voltage pulse used a 100 ms step to -30 mV from a holding potential of -70 mV, a 2 s conditioning step to +25 mV, and a 2 s test step to -30 mV. During the second phase of the screen, the potential during the conditioning step was raised to +45 mV. In both phases of the campaign, a secondary voltage pulse was applied using the same parameters as the second phase initial pulse. The initial and secondary pulses were applied in the absence of compound, and upon application of 1 μM and 10 μM test concentrations. Small molecule effects on hERG current density were quantified by […].
# Sequence of human ether-à-go-go-related gene (hERG) potassium channel (Q12809 whole entry, looked up): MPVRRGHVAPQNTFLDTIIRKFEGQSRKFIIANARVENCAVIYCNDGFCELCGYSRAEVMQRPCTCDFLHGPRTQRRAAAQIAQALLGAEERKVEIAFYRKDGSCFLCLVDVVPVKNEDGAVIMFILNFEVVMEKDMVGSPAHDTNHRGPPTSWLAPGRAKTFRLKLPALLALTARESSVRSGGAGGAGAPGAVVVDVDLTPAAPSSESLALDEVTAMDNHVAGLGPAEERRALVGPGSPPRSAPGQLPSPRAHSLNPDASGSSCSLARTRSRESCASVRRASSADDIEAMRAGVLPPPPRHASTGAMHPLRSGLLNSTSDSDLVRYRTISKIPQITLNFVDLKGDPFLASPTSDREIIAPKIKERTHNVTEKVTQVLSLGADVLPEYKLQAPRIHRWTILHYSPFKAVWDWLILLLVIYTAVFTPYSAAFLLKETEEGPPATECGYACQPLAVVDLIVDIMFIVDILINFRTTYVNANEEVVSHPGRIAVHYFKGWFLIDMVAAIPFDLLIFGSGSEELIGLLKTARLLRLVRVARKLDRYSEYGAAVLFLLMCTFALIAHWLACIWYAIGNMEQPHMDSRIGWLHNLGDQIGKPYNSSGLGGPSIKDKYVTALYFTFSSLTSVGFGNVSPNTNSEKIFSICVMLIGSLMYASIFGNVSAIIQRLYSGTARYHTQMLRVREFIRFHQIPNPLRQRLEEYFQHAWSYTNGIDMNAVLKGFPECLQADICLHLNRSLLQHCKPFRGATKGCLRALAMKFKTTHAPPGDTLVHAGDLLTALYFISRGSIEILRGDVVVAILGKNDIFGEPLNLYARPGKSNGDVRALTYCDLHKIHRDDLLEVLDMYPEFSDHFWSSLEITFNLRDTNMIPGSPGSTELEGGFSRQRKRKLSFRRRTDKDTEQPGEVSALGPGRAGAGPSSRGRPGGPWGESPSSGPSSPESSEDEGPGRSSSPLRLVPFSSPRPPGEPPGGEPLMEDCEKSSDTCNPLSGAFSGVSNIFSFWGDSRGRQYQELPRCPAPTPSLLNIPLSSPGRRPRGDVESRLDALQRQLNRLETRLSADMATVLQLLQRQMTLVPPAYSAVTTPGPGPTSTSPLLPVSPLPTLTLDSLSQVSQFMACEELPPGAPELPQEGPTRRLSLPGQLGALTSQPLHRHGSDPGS
row,SMILES,"hERG current change (%, negative = inhibition) at 1uM [%]"
1,O=C(NCc1ccccc1)N1CCC(n2cnc3cc(F)ccc32)CC1,-56.6
2,COc1cccc(CC2(CO)CCCN(Cc3cn[nH]c3-c3ccccc3)C2)c1 (stereo not drawn),-6.05
3,O=C(CCc1ccccc1)Nc1cc2c3c(c1)CCC(=O)N3CCC2,-1.85
4,Cc1sc2nc(C(C)C)nc(SCC(=O)N3CCN(C(=O)c4ccco4)CC3)c2c1C,-41.5
5,Cl.Clc1ccc(CN2C3=NCCN3c3ccccc32)cc1,-40.4
6,Cn1c(CCN2CCOCC2)nc2cc(NC(=O)COc3ccc(Cl)cc3)ccc21,2
7,COCCCN(Cc1ccco1)C(=O)Cn1ncc2c([nH]c3ccccc32)c1=O,-5.46
8,COc1ccc(Nc2nc(NCCCN3CCOCC3)nc(N)c2[N+](=O)[O-])cc1,3.71
9,COCCNC(=O)c1c[nH]n2c(=O)cc(C3CCN(C(=O)OC(C)(C)C)CC3)nc12,9.37
10,CN1CCCN(Cc2nc(-c3cccc(C(F)(F)F)c3)no2)CC1,-15.4
11,CCOC(=O)c1ccc2c(c1)n(CC)c(C)[n+]2CC.[I-],1.24
12,CN(CC(=O)Nc1cccc(S(=O)(=O)NC2=NCCCCC2)c1)Cc1ccc(C(C)(C)C)cc1.O=C(O)C(=O)O,12.9
13,Cc1ccc(NC(=O)NCCCCc2ccccc2)cc1,14.4
14,COc1cc(CN2CCCC(C(=O)c3ccc(SC)cc3)C2)cc(Cl)c1O (stereo not drawn),-3.13
15,CCCN(C(=O)CSc1nnc2ccccn12)C1CCS(=O)(=O)C1 (stereo not drawn),10.4
16,Cc1ccc2c(c1)c1c3n2CCN=C3CCC1.Cl,-65.6
17,COc1ccccc1-c1nc2n(n1)C(c1cccs1)C(C(=O)Nc1cccnc1)=C(C)N2 (stereo not drawn),0.0177
18,COc1ccc(C(CCN2CCCCC2)c2c(O)cc(OC)cc2OC)cc1 (stereo not drawn),-71.3
19,Cc1ccccc1NC(=O)CCCN1C(=O)C2CC=CCC2C1=O (stereo not drawn),14.5
20,Cn1c(-c2cccc([N+](=O)[O-])c2)cnc1NCc1ccc(C#N)cc1.O=C(O)C(=O)O,-56.4
21,CCOc1ccc(CN(C)CC(=O)NCc2ccccc2Cl)cc1,-73.6

row,SMILES,"hERG current change (%, negative = inhibition) at 1uM [%]"
1,O=C(NCCCN1CCCC1=O)c1cccc(NS(=O)(=O)c2ccccc2)c1,13.4
2,Cn1c(CNC(=O)Nc2ccccc2Cl)nnc1SCc1ccccc1,2.3
3,COc1ccc(CCNC(=O)CCn2c(=O)c3ccccc3n(CC(=O)NCC3CCCO3)c2=O)cc1OC (stereo not drawn),9.7
4,O=C(NCc1ccco1)c1c2c(nc3ccccc13)CCC2,3.32
5,CCN1CCN(C(=O)/C(=C/c2ccco2)NC(=O)c2ccccc2)CC1,-57.1
6,O=C(NCCc1ccccc1)c1ccc(Cl)nc1,18
7,COc1ccc(C2c3ccc(O)cc3Oc3ncn4nc(-c5ccccn5)nc4c32)cc1OC (stereo not drawn),-50.1
8,Cc1cc(N2CCOCC2)n2cc(-c3ccccc3)nc2n1,-14.6
9,COc1cc(OC)cc(C(=O)N2CCN(Cc3ccccc3[N+](=O)[O-])CC2)c1.O=C(O)C(=O)O,-7.12
10,CSCC(C)N1CCC(CO)(CCc2ccccc2)CC1 (stereo not drawn),13.9
11,CCc1nn(CC(=O)NCCCN2CCOCC2)c(=O)c2cc3sccc3n12,15.6
12,O=C(Nc1ccnn1C1CCN(Cc2ccc3nonc3c2)CC1)c1cccc(F)c1,-1.92
13,CCOC(=O)Nc1ccc2c(c1)N(C(=O)CCN(C)C)c1ccccc1S2.Cl,-5.69
14,CCN1CCN(c2nc(Nc3ccc(OC)cc3)nc(N)c2[N+](=O)[O-])CC1,1.06
15,N#Cc1c(NC(=O)CSc2nc3ccccc3s2)sc2c1CCCC2,9.38
16,O=C(c1cccc([N+](=O)[O-])c1)N1CCN(c2ccc(Cl)cc2)CC1,2.13
17,CCOP(=O)(OCC)/C(C#N)=C/c1ccc([N+](=O)[O-])cc1,-4.07
18,CCN(CC(=O)Nc1ccc(NC(C)=O)cc1)C(=O)CSc1nnc(-c2ccco2)n1CC,16.2
19,O=C1CC2(CCN(C(=O)c3ccccc3Cl)CC2)Oc2ccccc21,-27.6
20,Cl.c1ccc(N2CCN(c3nc(NCc4ccco4)c4ccccc4n3)CC2)cc1,-9.89
21,O=C(c1ccc2c(c1)OCO2)C1CCCN(Cc2cn[nH]c2-c2cccc(F)c2)C1 (stereo not drawn),-42.7

row,SMILES,"hERG current change (%, negative = inhibition) at 1uM [%]"
1,COc1cc(OC)cc(C(=O)NCCCN2CCN(CCCNC(=O)c3cc(OC)cc(OC)c3)CC2)c1,-18.8
2,COc1ccc(CN2CCC(N(CCc3ccccc3)Cc3ccccc3)CC2)c(OC)c1.O=C(O)C(=O)O,-79.8
3,C(=C\CSc1nnnn1-c1ccccc1)/CSc1nnnn1-c1ccccc1,0.568
4,O=C(NCCCN1CCN(CCCNC(=O)c2cccc(Cl)c2)CC1)c1cccc(Cl)c1,-74.5
5,OCCC1CN(Cc2cccn2-c2cccnc2)CCN1CCc1ccccc1 (stereo not drawn),-37.5
6,O=C(CCN1CCCCC1)NCC(=O)Nc1ccc(Br)cc1C(=O)c1ccccc1,-78.1
7,CCOC(=O)Cc1csc(NC(=O)c2ccc(OC)c(OC)c2)n1.Cl,-6.29
8,COc1ccc(NC(=O)NCCCCc2ccccc2)cc1,6.14
9,O=C(O)C(=O)O.O=[N+]([O-])c1cccc(OCCCN2CCC(Cc3ccccc3)CC2)c1,-82.9
10,CCOC(=O)/C=C1\SCC(=O)N1CC(=O)Nc1ccc(OC)c(OC)c1,12.2
11,CN(C)c1ccc(/C=C(/NC(=O)c2ccccc2)C(=O)NCCN2CCOCC2)cc1,16.1
12,Cc1cc(C(=O)NC2=NCCS2)cs1,-13
13,CCOC(=O)C1(CCOc2ccccc2)CCN(Cc2cccs2)CC1,-32.6
14,C#CCNC(=O)C1=C[C@H](c2ccc3c(c2)OCO3)C[C@H](OCCCCO)O1,15
15,COCCCNS(=O)(=O)c1ccc2c(c1)OCCO2,5.7
16,O=C(COc1ccccc1)N(Cc1ccco1)c1ccc(O)cc1,8.59
17,COc1ccc(C(=O)C2CCCN(Cc3cnc(N4CCOCC4)s3)C2)cc1F (stereo not drawn),-17.9
18,O=C(c1cccc(S(=O)(=O)N2CCOCC2)c1)N(Cc1ccc(F)cc1)Cc1ccco1,-55.2
19,CCOC(=O)C1(CCc2ccccc2)CCN(Cc2ccc3c(c2)OCCO3)CC1,-91.4
20,O=C(C1CCC(CNS(=O)(=O)c2cccc3cccnc23)CC1)N1CCc2ccccc21 (stereo not drawn),1.06
21,COc1ccc(C(=O)c2c3ccc([N+](=O)[O-])cc3[n+]([O-])n2CCC[NH3+])cc1.[Cl-],-13.5
